This is an account of results in the antibiotic and cytotoxicity screens of Wong et al. (2023).

Hit rate of the full screen: of about 39,000 compounds, about 3,300 (8.5%) were called active. For the sample, actives were picked, then their nearest neighbours and some compounds at random.

This experiment has as its system HepG2. Kind of experiment: cytotoxicity call (relative viability < 0.9). The note with it: 10 µM.
For `COc1ccc(NC(=O)Nc2ccc3c(c2)C(=O)N([C@@H](C)CO)C[C@@H](C)[C@@H](CN(C)Cc2ccc(C(F)(F)F)cc2)OCCCC[C@@H](C)O3)cc1`, the cytotoxicity call is “inactive”. The entry for `COc1ccccc1S(=O)(=O)N(C)C[C@H]1Oc2cc(C#CCC(C)C)ccc2S(=O)(=O)N([C@H](C)CO)C[C@@H]1C` is “inactive”; for `CCNC(=O)C[C@H]1CC[C@@H]2[C@H](COC[C@@H](O)CN2C(=O)Nc2c(C)noc2C)O1` it is “inactive”; for `C[C@@H]1CN([C@@H](C)CO)C(=O)c2cc(C#Cc3cccc(F)c3)cnc2O[C@@H]1CN(C)Cc1ccccn1` it is “inactive”. The entry for `C[C@@H]1CN([C@@H](C)CO)C(=O)Cc2cc(NC(=O)Cn3cnnn3)ccc2O[C@@H]1CN(C)C(=O)Nc1ccc(F)cc1` is “inactive”; for `C[C@H]1CN([C@@H](C)CO)C(=O)c2cc(NC(=O)CCN3CCOCC3)ccc2O[C@@H]1CN(C)C(=O)Nc1ccc2c(c1)OCO2` it is “inactive”. The entry for `CNC(=O)C[C@H]1CC[C@@H]2[C@H](COC[C@@H](O)CN2C(=O)c2ccccn2)O1` is “inactive”; for `N[C@@H](CC(=O)Nc1ccc(Cl)cc1)C(=O)O` it is “inactive”. For the compound `CSCCC(NC(=O)C(Cc1c[nH]c2ccccc12)NC(=O)CCNC(=O)OC(C)(C)C)C(=O)NC(CC(=O)O)C(=O)NC(Cc1ccccc1)C(N)=O` (stereo unspecified), the cytotoxicity call was “inactive”. The entry for `C[C@@H]1CCCCO[C@H](CN(C)C(=O)Nc2cccc3ccccc23)[C@H](C)CN([C@H](C)CO)C(=O)c2cc(NS(=O)(=O)c3cccs3)ccc2O1` is “active”; for `C[C@H](CO)N1C[C@H](C)[C@H](CN(C)C(=O)Nc2ccc(F)cc2)Oc2ncc(-c3cccc(C(F)(F)F)c3)cc2C1=O` it is “inactive”; for `C[C@H]1CN([C@@H](C)CO)C(=O)c2cc(NC(=O)Nc3ccc(C(F)(F)F)cc3)ccc2O[C@H]1CN(C)S(=O)(=O)c1ccc(F)cc1` it is “active”. As for `CC(=O)n1cc([C@@H]2C=C(C(=O)NCc3ccccc3)O[C@H](OCc3ccc(CO)cc3)C2)c2ccccc21`, the cytotoxicity call was “inactive”. The same measure for `CC(C)NC(=O)N(C)C[C@@H]1OCCCC[C@H](C)Oc2ccc(NC(=O)Nc3ccc(F)cc3)cc2C(=O)N([C@@H](C)CO)C[C@H]1C`: “inactive”; for `COc1cccc2c1C(=O)c1c(O)c3c(c(O)c1C2=O)CC(O)(C(=O)CO)CC3OC1CC(N)C(O)C(C)O1` (stereo unspecified) [listing 2 of 2 here]: “active”; for `C[C@@H]1CCCCO[C@H](CN(C)Cc2ccc(C(F)(F)F)cc2)[C@@H](C)CN([C@@H](C)CO)C(=O)c2cc(NC(=O)CCCN(C)C)ccc2O1`: “active”.

With `C[C@H](CO)N1C[C@H](C)[C@H](CN(C)C)Oc2cc(C#CCN(C)C)ccc2S1(=O)=O`, the cytotoxicity call is “inactive”. The entry for `COc1ccc(NC(=O)N(C)C[C@H]2OCCCC[C@@H](C)Oc3ccc(NS(=O)(=O)c4ccccc4)cc3C(=O)N([C@@H](C)CO)C[C@H]2C)cc1` is “inactive”; for `C[C@@H]1CCCCO[C@@H](CN(C)Cc2ccc(Cl)c(Cl)c2)[C@H](C)CN([C@@H](C)CO)C(=O)c2cc(NC(=O)C3CCCCC3)ccc2O1` it is “inactive”.

Turning to `C[C@H]1CCCCO[C@H](CN(C)Cc2ccc(C(F)(F)F)cc2)[C@@H](C)CN([C@@H](C)CO)C(=O)c2cc(NS(=O)(=O)c3ccc(F)cc3)ccc2O1`, the cytotoxicity call is “inactive”. The entry for `COCC(=O)N(C)C[C@@H]1Oc2cc(C#C[C@H](C)O)ccc2S(=O)(=O)N([C@H](C)CO)C[C@@H]1C` is “inactive”. As to `C[C@H](CO)N1C[C@H](C)[C@H](CN(C)Cc2ccc(Oc3ccccc3)cc2)Oc2c(NC(=O)Nc3ccc4c(c3)OCO4)cccc2C1=O`, the cytotoxicity call was “active”. The entry for `C[C@@H]1CCCCO[C@@H](CN(C)S(=O)(=O)c2ccc(Cl)cc2)[C@@H](C)CN([C@H](C)CO)C(=O)c2cc(NC(=O)C3CCCCC3)ccc2O1` is “inactive”.

For `C[C@H](CO)N1C[C@H](C)[C@@H](CN(C)C(=O)Nc2ccc(F)cc2)Oc2c(NS(C)(=O)=O)cccc2C1=O`, the cytotoxicity call is “inactive”. The same measure for `C[C@@H]1CN([C@@H](C)CO)C(=O)c2cccc(NS(=O)(=O)c3ccc(Cl)cc3)c2O[C@H]1CN(C)C(=O)Nc1ccc(C(F)(F)F)cc1`: “inactive”; for `COc1ccc(S(=O)(=O)N(C)C[C@@H]2OCCCC[C@H](C)Oc3ccc(NC(=O)c4ccccc4)cc3C(=O)N([C@H](C)CO)C[C@@H]2C)cc1`: “inactive”. The same measure for `C[C@H]1CN([C@@H](C)CO)C(=O)Cc2cc(NC(=O)Nc3ccc4c(c3)OCO4)ccc2O[C@H]1CN(C)Cc1ccc(C(=O)Nc2ccccc2N)cc1`: “active”; for `COc1ccc(CN(C)C[C@H]2Oc3ccc(NC(=O)Nc4ccc(C(F)(F)F)cc4)cc3C(=O)N([C@@H](C)CO)C[C@H]2C)cc1`: “active”. Regarding `Clc1ccc(Cn2cccc2)cn1`, the cytotoxicity call was “inactive”. As to `COCC(=O)N1[C@@H]2c3ccc(C4=CCCCC4)c(=O)n3C[C@@H]2[C@@H](CO)[C@@H]1C(=O)N1CCOCC1`, the cytotoxicity call was “inactive”. The entry for `CC(C)C(=O)Nc1cccc(Cl)c1` is “inactive”; for `CCS(=O)(=O)Nc1ccc2c(c1)C(=O)N(C)[C@H]1CC[C@@H](CC(=O)NCc3ccccc3F)O[C@@H]1CO2` it is “inactive”. The same measure for `CCOC(=O)[C@@H]1C(Cc2ccccc2)=CN(CCc2ccc(OC)c(OC)c2)C(=O)N1c1ccc(OC)cc1`: “inactive”; for `C[C@@H]1CN([C@H](C)CO)C(=O)c2cc(-c3ccc(F)cc3)cnc2O[C@@H]1CN(C)C(=O)Cc1ccccn1`: “inactive”.

As to `CO[C@@H]1[C@@H](O[C@@H]2O[C@H](C)[C@@H](O[C@H]3C[C@@](C)(O)[C@@H](OC(=O)CC(C)C)[C@H](C)O3)[C@H](N(C)C)[C@H]2O)[C@@H](CC=O)C[C@@H](C)[C@@H](O)/C=C\C=C/C[C@@H](C)OC(=O)C[C@H]1OC(C)=O`, the cytotoxicity call was “inactive”. Turning to `O=C(NCc1ccccc1)C1=C[C@H](c2ccc3c(c2)Cc2ccccc2-3)C[C@H](OCc2ccc(CO)cc2)O1`, the cytotoxicity call was “inactive”.

For the compound `Cc1noc(C)c1NC(=O)N(C)C[C@@H]1Oc2c(NC(=O)NC(C)C)cccc2C(=O)N([C@@H](C)CO)C[C@@H]1C`, the cytotoxicity call was “inactive”.

As to `C[C@H]1CN([C@@H](C)CO)C(=O)Cc2cc(NC(=O)Nc3cccc4ccccc34)ccc2O[C@H]1CN(C)C(=O)Nc1ccc2c(c1)OCO2`, the cytotoxicity call was “inactive”. The entry for `C[C@@H]1CN([C@H](C)CO)C(=O)c2cc(NC(=O)Nc3ccc(C(F)(F)F)cc3)ccc2O[C@@H](C)CCCCO[C@@H]1CN(C)C(=O)NC1CCCCC1` is “inactive”; for `C[C@H](CO)N1C[C@H](C)[C@@H](CN(C)C(=O)CN2CCOCC2)Oc2ncc(-c3cncnc3)cc2C1=O` it is “inactive”; for `COc1cccc(CN(C)C[C@H]2OCc3ccccc3-c3c(n(C)c4ccccc34)C(=O)N([C@@H](C)CO)C[C@H]2C)c1` it is “active”.

`COc1cccc(C(=O)Nc2ccc3c(c2)C(=O)N(C)[C@@H]2CC[C@@H](CC(=O)NCC(F)(F)F)O[C@H]2CO3)c1`: the cytotoxicity call was “inactive”.

Take `C[C@@H]1CN([C@@H](C)CO)C(=O)c2cc(NC(=O)CCC(F)(F)F)ccc2O[C@H]1CN(C)Cc1ccc(-c2ccccc2)cc1`: the cytotoxicity call is “active”. Take `C=CC(C)(O)CCC=C(C)C` (stereo unspecified): the cytotoxicity call is “inactive”.

As for `COc1ccc(CN(C)C[C@H]2OCCCC[C@@H](C)Oc3ccc(NC(=O)Nc4ccc(OC)cc4)cc3C(=O)N([C@@H](C)CO)C[C@@H]2C)cc1`, the cytotoxicity call was “inactive”. The entry for `C[C@@H]1CCCCO[C@@H](CN(C)Cc2ccc(C(F)(F)F)cc2)[C@H](C)CN([C@H](C)CO)C(=O)c2cc(NS(=O)(=O)c3cccs3)ccc2O1` is “active”; for `CC(C)C(=O)[C@@H]1C(=O)O[C@@H](c2ccoc2)[C@]2(C)[C@H](O)[C@@H](O)[C@@]34O[C@]5(C)O[C@]3([C@H]12)[C@H](O)[C@@]1(O)[C@H](O)[C@]2(C)C[C@]1(O5)[C@@]4(C)[C@H]2CC(=O)O` it is “active”. The entry for `COc1cccc2c1C(=O)c1c(O)c3c(c(O)c1C2=O)CC(O)(C(=O)CO)CC3OC1CC(N)C(O)C(C)O1` (stereo unspecified) [listing 1 of 2 here] is “active”; for `C[C@@H]1CCCCO[C@H](CN(C)C(=O)Nc2ccccc2)[C@H](C)CN([C@H](C)CO)C(=O)c2cc(NC(=O)Nc3ccc(C(F)(F)F)cc3)ccc2O1` it is “active”; for `COc1ccc(CN(C)C[C@@H]2Oc3ccc(NC(=O)C4CC4)cc3CC(=O)N([C@@H](C)CO)C[C@H]2C)cc1` it is “inactive”. The entry for `C[C@H]1CCCCO[C@H](CN(C)C(=O)Nc2ccc(C(F)(F)F)cc2)[C@@H](C)CN([C@@H](C)CO)C(=O)c2cc(NC(=O)NC3CCCCC3)ccc2O1` is “inactive”.

In the case of `CO[C@H]1CN(C)C(=O)c2ccc(NC(=O)C3CC3)cc2OC[C@@H](C)N(C(=O)CN2CCOCC2)C[C@H]1C`, the cytotoxicity call is “inactive”.

For the compound `COc1ccc(NC(=O)Nc2ccc3c(c2)C(=O)N([C@H](C)CO)C[C@@H](C)[C@@H](CN(C)C(=O)c2ccccc2)OCCCC[C@H](C)O3)cc1`, the cytotoxicity call is “inactive”.

As to `COc1ccc(S(=O)(=O)Nc2ccc3c(c2)C(=O)N([C@@H](C)CO)C[C@@H](C)[C@@H](CN(C)S(C)(=O)=O)OCCCC[C@@H](C)O3)cc1`, the cytotoxicity call is “inactive”. The entry for `COc1ccc(NC(=O)N(C)C[C@H]2Oc3c(NS(C)(=O)=O)cccc3C(=O)N([C@@H](C)CO)C[C@H]2C)cc1` is “inactive”. The entry for `C[C@@H]1CN([C@@H](C)CO)C(=O)c2cc(NS(=O)(=O)c3cn(C)cn3)ccc2O[C@@H]1CN(C)S(=O)(=O)c1ccc(Cl)cc1` is “inactive”. The same measure for `C[C@@H]1CCCCO[C@@H](CN(C)S(=O)(=O)c2ccc(F)cc2)[C@@H](C)CN([C@H](C)CO)C(=O)c2cc(NC(=O)Nc3ccc(F)cc3)ccc2O1`: “inactive”; for `O=C(C1=C[C@@H](C2CC2)C[C@@H](OCc2ccc(CO)cc2)O1)N1CCN(Cc2ccc3c(c2)OCO3)CC1`: “inactive”. `COc1ccc(cc1)CN1C[C@]2(CCN(CC2)C(=O)Nc2cccc(c2)F)c2c([nH]c3cc(ccc23)OC)[C@@H]1CO`: the cytotoxicity call is “inactive”. The same measure for `CCCN(C)C[C@@H]1OCCCC[C@@H](C)Oc2ccc(NC(=O)Nc3c(C)noc3C)cc2C(=O)N([C@H](C)CO)C[C@@H]1C`: “inactive”. The entry for `COc1ccc2c3c([nH]c2c1)[C@@H](CO)N(C[C@]13CN(C1)S(=O)(=O)c1cn(cn1)C)C(=O)Nc1ccc(cc1)F` is “inactive”; for `C#CCCCCCCCCCCC[C@H](O)C[C@H](O)COC(C)=O.C=CCCCCCCCCCCC[C@H](O)C[C@H](O)COC(C)=O` it is “inactive”; for `C[C@@H]1CN([C@@H](C)CO)C(=O)c2cc(NC(=O)c3ccccc3)ccc2O[C@@H](C)CCCCO[C@@H]1CN(C)Cc1ccc2c(c1)OCO2` it is “inactive”.

Take `COc1ccc(S(=O)(=O)Nc2ccc3c(c2)C(=O)N([C@H](C)CO)C[C@H](C)[C@@H](CN(C)C(=O)C2CCCCC2)OCCCC[C@H](C)O3)cc1`: the cytotoxicity call is “inactive”. On to `CCOC(=O)c1cc2c(c(-c3ccccc3)n1)[C@@H](CCO[Si](C)(C)C(C)(C)C)N(S(=O)(=O)C(C)(C)C)C2`, for which the cytotoxicity call was “inactive”. The entry for `COc1ccc(NC(=O)N(C)C[C@H]2OCCCC[C@@H](C)Oc3ccc(NS(=O)(=O)c4cccs4)cc3C(=O)N([C@H](C)CO)C[C@H]2C)cc1` is “inactive”.
